This note sets out measurements from PubChem BioAssay (NCATS).

Each structure is given as a SMILES string. Inconclusive results are not listed. Values without a mark were called inactive. The source made the active and inactive calls. Calls come from the whole dose curve.
% is set by controls: 0 for no effect and ±100 for the full control effect; potency is the fitted concentration of half-maximal effect.

This experiment in a line: qHTS assay for small molecule disruptors of the mitochondrial membrane potential - 1 hr assay (AID 651754). Note: nearly all actives have a fitted effect of over 35% in size. The following applies: series mostly up to 92.2 µM; ratio change, negative = depolarisation: at the top concentration. The source says:
National Center for Advancing Translational Sciences [NCATS]
NIH Chemical Genomics Center [NCGC]
National Institutes of Environmental Health Sciences [NIEHS]
National Toxicology Program [NTP]
Mitochondrial membrane potential (MMP), one of the parameters for mitochondrial function, is generated by mitochondrial electron transport chain that creates an electrochemical gradient by a series of redox reactions. This gradient drives the synthesis of ATP, a crucial molecule for various cellular processes. Measuring MMP in living cells is commonly used to assess the effect of chemicals on mitochondrial function. […] The dye accumulates in the mitochondria of healthy cells as aggregates, with red fluorescence. The mitochondrial potential collapses and the dye can no longer accumulate in the mitochondria and remains in the cytoplasm in monomers, with green fluorescence.
2,000 HepG2 cells in 5 uL/well were dispensed into black, clear-bottom 1536-well plates using a Multidrop Combi (Thermo Scientific) dispenser. The assay plates were incubated overnight at 37C to allow cells to attach to the wells, followed by the transfer of 23 nL compound or DMSO vehicle by a pin tool (Kalypsys). The plates were incubated for 1 hr at 37C and 5% CO2, followed by the addition of 5 uL of 2X Mito-MPS dye (BD Biosciences) into each well using Flying Reagent Dispenser (Aurora Discovery) and then following 30 min incubation at 37C. Fluorescence intensity (490nm excitation and 535nm emission for monomers; and 540nm excitation and 590nm emissions for aggregates) was measured using an Envision plate reader.
In the case of `CC(C)=CCC/C(C)=C/C=O`, the “ratio change, negative = depolarisation” value is 1.98%.

`BrC/C=C/CBr`: the “ratio change, negative = depolarisation” value was -0.736%.

Consider `CC(=O)c1cccc([N+](=O)[O-])c1`, for which the “ratio change, negative = depolarisation” value is 5.92%.

As for `CC1=C(/C=C/C(C)=C/C=C/C(C)=C\C=O)C(C)(C)CCC1`, the “ratio change, negative = depolarisation” value was 13.1%.

For the compound `CC#N`, the “ratio change, negative = depolarisation” value is 0.295%.

Take `O=C(O)c1ccc(Cl)cc1Cl`: the “ratio change, negative = depolarisation” value was 0.2%.

Turning to `C=C(C)C(=O)OC`, the “ratio change, negative = depolarisation” value is -4.6%.

As for `CCCC(Cl)CCCC(Cl)CCC(Cl)CCC(Cl)CCC(Cl)CCCC(Cl)CCC` (stereo not given), the “ratio change, negative = depolarisation” value was 2.72%.

Consider `OC/C(Br)=C(\Br)CO`, for which the “ratio change, negative = depolarisation” value is -0.198%.

Turning to `C=CCCC`, the “ratio change, negative = depolarisation” value was 4.01%.

With `O=C(O)c1cccc([N+](=O)[O-])c1`, the “ratio change, negative = depolarisation” value was -2.13%.

For `N#CCc1ccccc1[N+](=O)[O-]`, the “ratio change, negative = depolarisation” value is -1.18%.

In the case of `Cc1ccccc1C#N`, the “ratio change, negative = depolarisation” value is 0.169%.

Consider `Cc1cccc(C)c1[N+](=O)[O-]`, for which the “ratio change, negative = depolarisation” value is 2.4%.

On to `CCCC(C)CO` (stereo not given), for which the “ratio change, negative = depolarisation” value is 9.39%.

Take `CCCCCCCCC`: the “ratio change, negative = depolarisation” value was -0.0255%.

In the case of `CC(C)(O)CCC(C)(C)O`, the “ratio change, negative = depolarisation” value was 5.32%.

Consider `C=Cc1ccccn1`, for which the “ratio change, negative = depolarisation” value is -2.8%.

With `CCCCCCCCCCCCC1CO1` (stereo not given), the “ratio change, negative = depolarisation” value is 6.35%.

`O=[N+]([O-])c1cc(C(F)(F)F)ccc1Cl`: the “ratio change, negative = depolarisation” value was 1.1%.

`Cc1ccc([N+](=O)[O-])c(N)c1`: the “ratio change, negative = depolarisation” value is -12.6%.

With `O=[N+]([O-])c1cccc(Cl)c1`, the “ratio change, negative = depolarisation” value is -0.731%.

`CCN(Cc1ccccc1)c1ccccc1`: the “ratio change, negative = depolarisation” value is -8.49%.

As for `NC(=O)c1cccc([N+](=O)[O-])c1`, the “ratio change, negative = depolarisation” value was 4.3%.

As for `CNc1ccccc1`, the “ratio change, negative = depolarisation” value was -1.6%.

In the case of `CC/C(C)=N/O`, the “ratio change, negative = depolarisation” value was 1.58%.

On to `Cc1c(N)cccc1[N+](=O)[O-]`, for which the “ratio change, negative = depolarisation” value is -11.1%.

In the case of `COCCOC(=O)c1ccccc1C(=O)OCCOC`, the “ratio change, negative = depolarisation” value was -5.44%.

As to `CCOc1cccc(N)c1`, the “ratio change, negative = depolarisation” value was 0.897%.

For `CC(C)CO`, the “ratio change, negative = depolarisation” value is -3.27%.

As to `CCCCC(=O)N(C)C`, the “ratio change, negative = depolarisation” value was -0.526%.

Regarding `O=C(Cl)c1c(Cl)cccc1Cl`, the “ratio change, negative = depolarisation” value was 8.74%.

As to `CC(C)Nc1ccccc1`, the “ratio change, negative = depolarisation” value was 7.5%.

For the compound `Nc1nc(CC(=O)O)cs1`, the “ratio change, negative = depolarisation” value was 0.0691%.

Turning to `Nc1cc(Cl)c([N+](=O)[O-])cc1O`, the Potency is 33.5 µM (active).

As to `CCCCOCCOCCSC#N`, the “ratio change, negative = depolarisation” value was 11.6%.

For `C1COC1`, the “ratio change, negative = depolarisation” value was -10.3%.

In the case of `CCc1ccccc1`, the “ratio change, negative = depolarisation” value is -1.45%.

Turning to `Cc1cccc2cccnc12`, the “ratio change, negative = depolarisation” value is -1.86%.

As for `CN(C)CCCNCCCN`, the “ratio change, negative = depolarisation” value is 0.338%.
